Measured values published in PubChem BioAssay (NCATS).
Inconclusive results are not listed. Entries that show only a call come without a potency. Activity calls are given as the source filed them. Calls follow the shape of the dose curve; as a rule, active = well fitted inhibition curve with a large enough effect; inconclusive = small, poorly fitted or top-dose-only effect; inactive = flat fitted curve, though single readings scatter.

How the values were obtained:
[1] = biological target: Luciferin 4-monooxygenase (Photinus pyralis) (UniProt P08659); assay: Biochemical firefly luciferase enzyme assay for NPC (AID 624030);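 also: purified P. pyralis luciferase at 10 nM with luciferin and ATP substrate; nearly all actives have a fitted effect of over 70% in size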
In short: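 Direct inhibition of firefly luciferase enzyme (10 nM final, 50 mM Tris Acetate) assessed by luminescence within 5 minutes. Percent activity scaled between DMSO and PTC124 positive control, with concentration-effect curves classified by fit quality and response.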

AA1029 = assay: qHTS profiling for inhibitors of Plasmodium falciparum proliferation (AID 504749); also: nearly all actives have a fitted effect of over 60% in size; also: potency is read from the fitted curve at half-maximal effect; settings: P. falciparum in erythrocytes, SYBR Green DNA, 72 h; series mostly up to 28.7 µM
In short: (§1)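 Infected RBCs, 0.3% parasitemia/2.5% Hct final; cpd 72 h, 37 C, 5% CO2; lysis buffer with saponin/triton/SYBR Green I, o/n RT dark; FI 485/535; norm. to artemisinin (0.29 uM) and DMSO.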

AS120 = assay: as above; settings: P. falciparum in erythrocytes, SYBR Green DNA, 72 h; series mostly up to 28.7 µM
In short: as §1

CP194 = assay: as above; settings: P. falciparum in erythrocytes, SYBR Green DNA, 72 h; series mostly up to 28.7 µM
In short: as §1

CP203 = assay: as above; settings: P. falciparum in erythrocytes, SYBR Green DNA, 72 h; series mostly up to 28.7 µM
In short: as §1

CP211 = assay: as above; settings: P. falciparum in erythrocytes, SYBR Green DNA, 72 h; series mostly up to 28.7 µM
In short: as §1

CP237 = assay: as above; settings: P. falciparum in erythrocytes, SYBR Green DNA, 72 h; series mostly up to 28.7 µM
In short: as §1

CP268 = assay: as above; settings: P. falciparum in erythrocytes, SYBR Green DNA, 72 h; series mostly up to 28.7 µM
In short: as §1

CP269 = assay: as above; settings: P. falciparum in erythrocytes, SYBR Green DNA, 72 h; series mostly up to 28.7 µM
In short: as §1

CP329 = assay: as above; settings: P. falciparum in erythrocytes, SYBR Green DNA, 72 h; series mostly up to 28.7 µM
In short: as §1

FAB9 = assay: as above; settings: P. falciparum in erythrocytes, SYBR Green DNA, 72 h; series mostly up to 28.7 µM
In short: as §1

JCK = assay: as above; settings: P. falciparum in erythrocytes, SYBR Green DNA, 72 h; series mostly up to 28.7 µM
In short: as §1

N140 = assay: as above; settings: P. falciparum in erythrocytes, SYBR Green DNA, 72 h; series mostly up to 28.7 µM
In short: as §1

PAD = assay: as above; settings: P. falciparum in erythrocytes, SYBR Green DNA, 72 h; series mostly up to 28.7 µM
In short: as §1

PC15 = assay: as above; settings: P. falciparum in erythrocytes, SYBR Green DNA, 72 h; series mostly up to 28.7 µM
In short: as §1

SC27B = assay: as above; settings: P. falciparum in erythrocytes, SYBR Green DNA, 72 h; series mostly up to 28.7 µM
In short: as §1

TAB109 = assay: as above; settings: P. falciparum in erythrocytes, SYBR Green DNA, 72 h; series mostly up to 28.7 µM
In short: as §1

TAB113 = assay: as above; settings: P. falciparum in erythrocytes, SYBR Green DNA, 72 h; series mostly up to 28.7 µM
In short: as §1

TAB165 = assay: as above; settings: P. falciparum in erythrocytes, SYBR Green DNA, 72 h; series mostly up to 28.7 µM
In short: as §1

CP305 = assay: as above; settings: P. falciparum in erythrocytes, SYBR Green DNA, 72 h; series mostly up to 28.7 µM
In short: as §1

Luciferin 4-monooxygenase (Photinus pyralis), sequence (P08659 whole entry, looked up): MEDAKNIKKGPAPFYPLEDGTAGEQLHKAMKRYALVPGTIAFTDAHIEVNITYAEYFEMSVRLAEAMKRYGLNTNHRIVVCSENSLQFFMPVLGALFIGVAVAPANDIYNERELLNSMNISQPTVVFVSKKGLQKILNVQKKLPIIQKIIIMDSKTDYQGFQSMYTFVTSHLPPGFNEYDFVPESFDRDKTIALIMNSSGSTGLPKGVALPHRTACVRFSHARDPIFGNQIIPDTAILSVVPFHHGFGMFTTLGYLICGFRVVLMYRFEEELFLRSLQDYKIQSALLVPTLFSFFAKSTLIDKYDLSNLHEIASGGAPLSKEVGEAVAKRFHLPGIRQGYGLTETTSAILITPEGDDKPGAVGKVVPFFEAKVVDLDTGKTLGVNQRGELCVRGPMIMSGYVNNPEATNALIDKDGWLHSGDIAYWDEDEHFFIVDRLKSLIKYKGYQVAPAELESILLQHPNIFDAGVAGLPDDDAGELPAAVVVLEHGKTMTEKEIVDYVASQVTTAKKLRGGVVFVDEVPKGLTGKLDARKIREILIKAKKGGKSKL

Row | Compound | Potency [1] | Potency (AA1029) | Potency (AS120) | Potency (CP194) | Potency (CP203) | Potency (CP211) | Potency (CP237) | Potency (CP268) | Potency (CP269) | Potency (CP329) | Potency (FAB9) | Potency (JCK) | Potency (N140) | Potency (PAD) | Potency (PC15) | Potency (SC27B) | Potency (TAB109) | Potency (TAB113) | Potency (TAB165) | Potency (CP305)
1 | CO/N=C(/C(=O)N[C@@H]1C(=O)N2C(C(=O)O)=C(CSC(=O)c3ccco3)CSC12)c1csc(N)n1 (stereo partly drawn) | inactive | inactive | inactive | inactive | inactive | inactive | inactive | inactive | inactive | inactive | inactive | inactive | inactive | inactive | inactive | inactive | inactive | inactive | inactive | 
2 | CC[C@H](C)[C@H]1O[C@]2(CC[C@@H]1C)C[C@@H]1C[C@@H](C/C=C(\C)[C@H](O[C@@H]3C[C@H](OC)[C@H](O[C@@H]4C[C@H](OC)[C@@H](O)[C@H](C)O4)[C@H](C)O3)[C@@H](C)/C=C/C=C3\CO[C@@H]4[C@H](O)C(C)=C[C@@H](C(=O)O1)[C@]34O)O2 | inactive | 1 µM (active) | 1 µM (active) | 1.35 µM (active) | 1.51 µM (active) | 1.35 µM (active) | 2.24 µM (active) | 1.69 µM (active) | 1.35 µM (active) | 1.35 µM (active) | 3.16 µM (active) | 15.8 µM (active) | 1 µM (active) | 1.41 µM (active) | 2.82 µM (active) | 1 µM (active) | 1.26 µM (active) | 0.891 µM (active) | 0.794 µM (active) | 1.69 µM (active)
3 | CCN(CC)CC(=O)Nc1c(C)cc(C)cc1C | inactive | inactive | inactive | inactive | inactive | inactive | inactive | inactive | inactive | inactive | inactive | inactive | inactive | inactive | inactive | inactive | inactive | inactive | inactive | inactive
4 | CN[C@H](C)CCC=C(C)C | inactive | 0.199 µM (active) | 0.224 µM (active) | 0.675 µM (active) | 0.601 µM (active) | 0.953 µM (active) | 0.199 µM (active) | 1.51 µM (active) | 0.478 µM (active) |  | 1.41 µM (active) | 0.355 µM (active) | 0.112 µM (active) | 0.178 µM (active) | 0.355 µM (active) | 0.355 µM (active) | 0.398 µM (active) | 0.178 µM (active) | 0.251 µM (active) | 1.69 µM (active)
5 | NC(=O)C1CC2(NC(=O)NC2=O)c2cc(F)ccc2O1 (stereo not drawn) | inactive | inactive | inactive | inactive | inactive | inactive | inactive | inactive | inactive | inactive | inactive | inactive | inactive | inactive | inactive | inactive | inactive | inactive | inactive | inactive
6 | CCCCC(=O)O[C@]1(C(=O)CO)CCC2C3CCC4=CC(=O)CCC4(C)C3C(O)CC21C (stereo partly drawn) | inactive | inactive | inactive | inactive | inactive | inactive | inactive | inactive | inactive | inactive | inactive | inactive | inactive | inactive | inactive | inactive | inactive | inactive | inactive | inactive
7 | CC1(C)CC1C(=O)N/C(=C/CCCCSCC(N)C(=O)O)C(=O)O (stereo not drawn) | inactive | inactive | inactive | inactive | inactive | inactive | inactive | inactive | inactive | inactive | inactive | inactive | inactive | inactive | inactive | inactive | inactive | inactive | inactive | inactive
8 | NC(=O)OC[C@@H]1[C@H](NC(=O)/C(=N/OCC(=O)O)c2csc(N)n2)C(=O)N1S(=O)(=O)O | inactive | inactive | inactive | inactive | inactive | inactive | inactive |  | inactive | inactive | 0.1 µM (active) |  | inactive | inactive | inactive | inactive | inactive | inactive | inactive | inactive
9 | CC1(C(=O)O)CCC2(C)CCC3(C)C(=CC(=O)C4C5(C)CCC(O)C(C)(C)C5CCC43C)C2C1 (stereo not drawn) | inactive | inactive | inactive | inactive | inactive | inactive | inactive | inactive | inactive | inactive | inactive | inactive | inactive | inactive | inactive | inactive | inactive | inactive | inactive | inactive
10 | CCC(=O)O[C@]1(C(=O)CCl)[C@@H](C)CC2C3C[C@H](F)C4=CC(=O)C=CC4(C)[C@@]3(F)C(O)CC21C (stereo partly drawn) | inactive | 8.91 µM (active) | 7.94 µM (active) | 15.1 µM (active) |  | 9.53 µM (active) | 3.55 µM (active) | 12 µM (active) | 12 µM (active) | 15.1 µM (active) | inactive |  | 6.31 µM (active) | 3.98 µM (active) | 8.91 µM (active) | 7.94 µM (active) | 5.01 µM (active) | 8.91 µM (active) | 10 µM (active) | 12 µM (active)
11 | C/C(=C(/CCO)SS/C(CCO)=C(\C)N(C=O)Cc1cnc(C)nc1N)N(C=O)Cc1cnc(C)nc1N | inactive | inactive | inactive | inactive | inactive | inactive | inactive | inactive | inactive | inactive | inactive | inactive | inactive | inactive | inactive | inactive |  | inactive | inactive | inactive
12 | CC1(Cn2ccnn2)[C@H](C(=O)O)N2C(=O)C[C@H]2S1(=O)=O (stereo partly drawn) | inactive | inactive | inactive | inactive | inactive | inactive | inactive | inactive | inactive | inactive | inactive | inactive | inactive | inactive | inactive | inactive | inactive | inactive | inactive | inactive
13 | CC1C(=O)C(=O)C=CN1C (stereo not drawn) | inactive | inactive | inactive | inactive | inactive | inactive | inactive | inactive | inactive | inactive | inactive | inactive | inactive | inactive | inactive | inactive | inactive | inactive | inactive | inactive
14 | CC(CCC(=O)O)C1CCC2C3C(=O)C[C@@H]4CC(=O)CC[C@@]4(C)C3CC(=O)[C@]12C (stereo partly drawn) | inactive | inactive | inactive | inactive | inactive | inactive | inactive | inactive | inactive | inactive | inactive | inactive | inactive | inactive | inactive | inactive | inactive | inactive | inactive | inactive
15 | CC(=O)OC1C([N+]2(C)CCCCC2)C[C@H]2C3CC[C@H]4C[C@H](OC(C)=O)C([N+]5(C)CCCCC5)CC4(C)C3CCC12C (stereo partly drawn) | inactive | inactive | inactive |  |  |  | inactive |  |  |  | inactive | inactive | inactive | inactive | inactive | inactive | inactive | inactive | inactive | 
16 | C=C1NC(=O)c2cc(CN(C)c3ccc(C(=O)N[C@@H](CCC(=O)O)C(=O)O)s3)ccc2N1 | inactive | inactive | inactive | inactive | inactive | inactive |  | inactive | inactive | inactive | inactive | inactive | inactive |  | inactive | inactive | inactive | inactive | inactive | inactive
17 | OCC(CO)NC1C[C@](O)(CO)[C@@H](O)[C@H](O)[C@H]1O (stereo partly drawn) | inactive | inactive | inactive | inactive | inactive | inactive | inactive | inactive | inactive | inactive | inactive | inactive | inactive | inactive | inactive | inactive | inactive | inactive | inactive | inactive
18 | CC(CN1CC(=O)NC(=O)C1)N1CC(=O)NC(=O)C1 (stereo not drawn) | inactive | inactive | inactive | inactive | inactive | inactive | inactive | inactive | inactive | inactive | inactive | inactive | inactive | inactive | inactive | inactive | inactive | inactive | inactive | inactive
19 | Cc1onc(-c2c(F)cccc2Cl)c1C(=O)NC1C(=O)N2C1SC(C)(C)C2C(=O)O (stereo not drawn) | inactive | inactive | inactive | inactive | inactive | inactive | inactive | inactive |  | inactive | inactive | inactive | inactive | inactive | inactive | inactive | inactive | inactive | inactive | inactive
20 | CCCC(=O)Nc1c(I)cc(I)c(C[C@H](CC)C(=O)O)c1I | inactive | inactive | inactive | inactive | inactive | inactive | inactive | inactive | inactive | inactive | inactive | inactive | inactive | inactive | inactive | inactive | inactive | inactive | inactive | inactive
21 | CCC(C(=O)C(C)C(O)C(C)CCc1ccc(C)c(O)c1C(=O)O)C1OC(CC)(C2CC[C@@](O)(CC)C(C)O2)CC1C (stereo partly drawn) | inactive | 0.708 µM (active) | 0.398 µM (active) | 0.849 µM (active) | 0.849 µM (active) | 0.536 µM (active) | 0.562 µM (active) | 0.849 µM (active) | 0.757 µM (active) | 0.757 µM (active) | 2 µM (active) | 8.91 µM (active) | 0.562 µM (active) | 1.26 µM (active) | 1.41 µM (active) | 0.447 µM (active) | 0.891 µM (active) | 0.891 µM (active) | 0.355 µM (active) | 0.675 µM (active)
22 | C[S+](C)CC[C@H](N)C(=O)O | inactive | inactive | inactive | inactive | inactive | inactive | inactive | inactive | inactive | inactive | inactive | inactive | inactive | inactive | inactive | inactive | inactive | inactive | inactive | inactive
